# Test results published in article PMC7819943, “Rice protein-binding microarrays: a tool to detect cis-acting elements near promoter regions in rice”.
# Over roughly 39,000 sequences, “fluorescence intensity (a.u.)” has its median near 4,300; the highest 2% begin near 39,000. This excerpt belongs to a sample that is enriched for the highest values.
# Target: T1, OsSMF1 (Oryza sativa, UniProt Q6ZLB0 1-436)
# T1 sequence: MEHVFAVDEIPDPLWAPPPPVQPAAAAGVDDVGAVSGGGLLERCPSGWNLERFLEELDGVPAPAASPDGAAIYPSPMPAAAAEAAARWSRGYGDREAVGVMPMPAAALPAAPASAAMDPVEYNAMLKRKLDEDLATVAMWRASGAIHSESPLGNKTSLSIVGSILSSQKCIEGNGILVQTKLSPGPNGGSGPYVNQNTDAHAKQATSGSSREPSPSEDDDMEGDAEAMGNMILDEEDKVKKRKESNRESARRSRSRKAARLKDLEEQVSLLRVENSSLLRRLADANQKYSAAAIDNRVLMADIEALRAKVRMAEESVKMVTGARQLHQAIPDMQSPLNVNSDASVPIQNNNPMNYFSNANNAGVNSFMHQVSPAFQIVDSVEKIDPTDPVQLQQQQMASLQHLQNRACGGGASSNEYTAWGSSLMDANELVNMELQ
# Assay: protein-binding microarray (RPBM); PBS, 2% BSA, 51.3 ng/ul salmon testes DNA, 50 uM zinc acetate, 200 nM TF, 25 C, 1 h; high values mean tight binding
# Details: protein: recombinant; tags: N-terminal polyhistidine and DsRed monomer fusion (pET32a); chain copies: 2; label: CyDye5-dUTP incorporated in the synthesized complementary strand; 3' TTTTT single-stranded linker to array surface; dsDNA, one strand shown
# Procedure, shortened: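 Binding signal here means per-feature fluorescence intensity in arbitrary units. The values were read on an Axon 4000B scanner after a custom Agilent array, double-stranded by primer extension with Cy5-dUTP, was incubated with 200 nM protein at 25 °C for 1 h in PBS with 2% BSA, salmon testes DNA and 50 µM zinc acetate, then washed. The proteins were transcription factors with an N-terminal polyhistidine tag and DsRed, expressed in E. coli BL21-CodonPlus and purified on Ni–NTA.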
row,Sequence,binding signal
1,TTCTCAGCCAATCCCCAGCTCACACGTGCCAACTCTTCCACGGAGTCACCTAGTGCAG,7630 fluorescence intensity (a.u.)
2,TTGTACAGCAGCGTGCTTCCATATGAGGAAATCCACTTCTCGGAGTCACCTAGTGCAG,44200 fluorescence intensity (a.u.)
3,ACATCTAAAAGTAACTTGAGTTTTCTAAGCAACACATAAGCGGAGTCACCTAGTGCAG,24700 fluorescence intensity (a.u.)
4,ATAGTTGTGATTAGATTGTGACGTACACAATGAGTATGCACGGAGTCACCTAGTGCAG,5250 fluorescence intensity (a.u.)
5,ATCGATCAGGCAATGAACCCATTATTGTTTGCCTCCAAAACGGAGTCACCTAGTGCAG,34100 fluorescence intensity (a.u.)
6,TGCATAAGTGTCCGTACCAGTACGGTCAGAGTGACATATGCGGAGTCACCTAGTGCAG,3770 fluorescence intensity (a.u.)
7,TGGCAAATAGTTCCGTGATGTCAGCTTGGAAGCATCCTGCCGGAGTCACCTAGTGCAG,6410 fluorescence intensity (a.u.)
8,AAACTGGCAAACGCGTCACATGAGTTTTACCTACCAATGTCGGAGTCACCTAGTGCAG,3230 fluorescence intensity (a.u.)
9,TGTCCCCGAACCGGATCTGCCCGATGCTCGCCGTCAGCATCGGAGTCACCTAGTGCAG,4300 fluorescence intensity (a.u.)
10,CAAACTTCTAACCTTTTCATCACATCAAAACTTTTCTATACGGAGTCACCTAGTGCAG,63600 fluorescence intensity (a.u.)
11,AGCTTACTATGATACCGATGAACACGTTATGACAACAAACCGGAGTCACCTAGTGCAG,3880 fluorescence intensity (a.u.)
12,ACACTTATCGACGTGCCAGCGCGACGCAATATGCTCCGATCGGAGTCACCTAGTGCAG,5400 fluorescence intensity (a.u.)
13,GCGAGCAGTCGATGTCCTCGATGACGATGATGGACTTGCTCGGAGTCACCTAGTGCAG,4140 fluorescence intensity (a.u.)
14,ATTCGTTATACTAGGTGACATCTCATCTAATATTTGTTTACGGAGTCACCTAGTGCAG,4270 fluorescence intensity (a.u.)
15,ATGTTTAGTTCCACGTCAAAATTGGAAGTTTGAAGAAATTCGGAGTCACCTAGTGCAG,3980 fluorescence intensity (a.u.)
16,CGTTGGGCTCAAGGGGAGGGATATCTATCTAACAGTAACACGGAGTCACCTAGTGCAG,4110 fluorescence intensity (a.u.)
17,TTTAATTGTTCTGCGATTACGGTAGAAATAGATCGGGCTTCGGAGTCACCTAGTGCAG,3210 fluorescence intensity (a.u.)
18,ATCCACGTGGCAATGTATTAATCCAGTCAGCAACATCTCACGGAGTCACCTAGTGCAG,12400 fluorescence intensity (a.u.)
19,TATATTTCATTAATATAAATAAAATTAAAATGTTACTTAACGGAGTCACCTAGTGCAG,25600 fluorescence intensity (a.u.)
20,ATAGGGTGAGAAAGCACCTCGTTTTCCACGCGCACGCTTCCGGAGTCACCTAGTGCAG,3330 fluorescence intensity (a.u.)
21,AATGTCCCATCTTTCGTGTGTAAGGCACGTTAGTCTCAGGCGGAGTCACCTAGTGCAG,4290 fluorescence intensity (a.u.)

row,Sequence,binding signal
1,TATAGAATTTTCTCTTAAAATACTTATCCGATTTATGATCCGGAGTCACCTAGTGCAG,54100 fluorescence intensity (a.u.)
2,TGAATCTATACACTCTTCTATTCAGATTCGTTGTACTATGCGGAGTCACCTAGTGCAG,3870 fluorescence intensity (a.u.)
3,CCAACCAACATCCCACATCGAACCATGCATTATTTATGAACGGAGTCACCTAGTGCAG,17300 fluorescence intensity (a.u.)
4,ATATACATATACATATATATACACACACACGTATACATAGCGGAGTCACCTAGTGCAG,4840 fluorescence intensity (a.u.)
5,ATATGGCATACATGAGAATTTAGAGAATTTACCATCAAATCGGAGTCACCTAGTGCAG,45500 fluorescence intensity (a.u.)
6,GGAATGGATAGTGTTCTCGGAAGGAAATTGGTGCTGATGTCGGAGTCACCTAGTGCAG,45600 fluorescence intensity (a.u.)
7,GCCGTGCCGTGCCGTGCCGGCCCGCGGGCTCGGCCAGCGGCGGAGTCACCTAGTGCAG,30700 fluorescence intensity (a.u.)
8,TACCGTCCCTCAACTTTATGTCGAGTCTATATGACATACCCGGAGTCACCTAGTGCAG,4220 fluorescence intensity (a.u.)
9,CATGCGATACTACCCCAACGGCCTCGACGACGGCTGCGCCCGGAGTCACCTAGTGCAG,26900 fluorescence intensity (a.u.)
10,GCGAGCGGCCAACTGGGAAGGCGGTGGTGAGGACATCGTGCGGAGTCACCTAGTGCAG,5400 fluorescence intensity (a.u.)
11,GATCGTACATGTTCACATAAACACCCACGACACTACCCTACGGAGTCACCTAGTGCAG,18400 fluorescence intensity (a.u.)
12,TTTCTGCGCTACGTGCTCGCCATGTCGTCCTCGTCACAAACGGAGTCACCTAGTGCAG,5120 fluorescence intensity (a.u.)
13,CCACGCTAAAATTGGAAGTTTGACTAAAATTAGAAGTTTACGGAGTCACCTAGTGCAG,60200 fluorescence intensity (a.u.)
14,TTCACACCCAGATAAATACAGCCTACTAGACCAATAGCCACGGAGTCACCTAGTGCAG,40000 fluorescence intensity (a.u.)
15,TTCTCTTCCAAAGGAAATGTATAAATCCACCATTAACTTTCGGAGTCACCTAGTGCAG,19900 fluorescence intensity (a.u.)
16,TTACACGTTAAGAAAGTGCTAAGTAAACAAGACTGCCTGACGGAGTCACCTAGTGCAG,17700 fluorescence intensity (a.u.)
17,ACTTAATAAAATCAAACGTCACAGTTCCGTACTTTTCAGTCGGAGTCACCTAGTGCAG,35900 fluorescence intensity (a.u.)
18,TGCAAGCAGCAAGCGTGTCACTACGTTTACATGACATGCACGGAGTCACCTAGTGCAG,47600 fluorescence intensity (a.u.)
19,CATTCCTCTCTTTCCCCTCATCCCTATAAATCCAACATTTCGGAGTCACCTAGTGCAG,3440 fluorescence intensity (a.u.)
20,TTTCGGTCATGAAAACTCAGGACCAAATTTCATCCAAATACGGAGTCACCTAGTGCAG,29300 fluorescence intensity (a.u.)
21,TAAACGCAAATTCTATATCACAACCACGTAAGTTTAGTAGCGGAGTCACCTAGTGCAG,3870 fluorescence intensity (a.u.)
